Source: PubChem BioAssay
This is a sample that favours compounds with a hit; in the whole collection about 1.3% have one here.
MEX-5 binding – MEX-5 zinc finger RNA-binding disruptors – biochemical, C. elegans, fluorescence polarization, MLPCN library, primary screen | Zinc finger protein mex-5 (Caenorhabditis elegans), Q9XUB2 | MEX-5/FITC-TCR2 RNA binding; hits give low values | activity score (negative = inhibition of binding), % at 10 µM | 300,000 compounds, 0.38% hits | AID 1832, 2009;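 active = inhibition past about -25% in most replicates, and total fluorescence under double the plate's negative control median, limit read from the data; inconclusive = replicates evenly split on the limit, or fluorescence at least double controls; inactive = too little inhibition in most replicates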
GLD-1 TGE inh – GLD-1/TGE RNA complex disruptors, primary screen, biochemical, fluorescence polarization; 320,000 compounds, 0.44% hits; AID 2280, 2010; inhibition, % at 5.96 µM; Female germline-specific tumor suppressor gld-1 (Caenorhabditis elegans), Q17339; purified GLD-1 + fluorescein TGE RNA;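 active = percent inhibition above a per-plate cutoff, the plate mean of test compounds plus 3 SD, cut at about 30% in these data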
Target sequence (Q17339 whole entry, looked up): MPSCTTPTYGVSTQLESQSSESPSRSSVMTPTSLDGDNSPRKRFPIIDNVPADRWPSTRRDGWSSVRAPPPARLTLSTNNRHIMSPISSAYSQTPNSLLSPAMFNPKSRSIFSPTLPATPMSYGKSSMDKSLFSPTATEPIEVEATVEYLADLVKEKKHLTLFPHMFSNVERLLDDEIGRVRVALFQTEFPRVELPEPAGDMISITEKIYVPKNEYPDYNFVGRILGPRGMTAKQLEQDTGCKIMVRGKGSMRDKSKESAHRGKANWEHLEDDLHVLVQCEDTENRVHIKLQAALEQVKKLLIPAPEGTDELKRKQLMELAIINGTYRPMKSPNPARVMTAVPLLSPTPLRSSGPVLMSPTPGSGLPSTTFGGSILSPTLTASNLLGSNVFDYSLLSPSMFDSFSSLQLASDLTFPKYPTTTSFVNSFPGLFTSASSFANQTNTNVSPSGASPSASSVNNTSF
EBV gp42 block – Epstein-Barr virus gp42 inhibitors, primary screen, biochemical, uHTS, fluorescence polarization. Glycoprotein 42 (Epstein-Barr virus (strain AG876)), Q1HVG2. Fluorescence polarization binding assay, mP read-out. inhibition, % (tested at 21.74 µM). 220,000 compounds, 0.42% hits; in the data active = inhibition above about 50%
E coli Lon inh – inhibitors of E. coli Lon protease, primary screen, biochemical, fluorescence polarization. P0A9M0. purified E. coli Lon protease. inhibition, % at 7.94 µM. 360,000 compounds, 0.42% hits. AID 602123, 2011; in the data active = inhibition above about 13%, passing the limit was not always enough
Bcl-xL primary – inhibitors of human Bcl-xL, primary screen, biochemical, fluorescence polarization, HTS; Bcl-2-like protein 1 (Homo sapiens), Q07817; GST-Bcl-xL / FITC-Bim BH3 peptide fluorescence polarization; inhibition, % at 10.9 µM; 320,000 compounds, 0.7% hits;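 active = inhibition above the mean of all tested compounds plus 3 SD, cutoff set per campaign, cut at about 30% in these data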;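 also: inhibitors lower millipolarization by displacing the labeled peptide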
Numbers stand for hits; n = inactive; u = inconclusive; x = no result shown; + = active, no number.

SMILES	MEX-5 binding	GLD-1 TGE inh	EBV gp42 block	E coli Lon inh	Bcl-xL primary
Cc1ccc(C)c2nc3sc(C(=O)N4CCCc5ccccc54)c(N)c3cc12	n	n	142	n	n
CC(=O)Oc1oc(-c2ccccc2)nc1C=Nc1ccc(N(C)C)cc1	-33	n	n	n	n
Cc1ccc(S(=O)(=O)NC(C(=O)Oc2ccc3ccc(=O)oc3c2)c2ccccc2)cc1 (stereo unspecified)	n	n	n	n	n
COc1cc(C2c3cc4c(cc3CC3COC(=O)N32)OCO4)cc(OC)c1OC (stereo unspecified)	x	x	x	n	x
Cc1cccc2cc3c(nc12)-c1ccccc1C3=O	n	n	x	n	n
CCOc1ccc(C(=O)Nc2nnc(S(=O)(=O)Nc3ccccc3C)s2)cc1	n	n	x	n	n
COc1ccc(NC(=O)C2c3ccccc3OCC(=O)N2CCc2ccccc2)cc1 (stereo unspecified)	x	x	x	n	x
O=C(Nc1ccnn1C1CCN(CC2CC=CCC2)CC1)c1ccccc1 (stereo unspecified)	-27	x	x	n	x
C=CCN1C(=O)/C(=C2/Sc3ccccc3N2CC)SC1=S	-30	n	x	n	n
O=C(COc1ccc(/C=N/NC(=O)C(=O)N2CCCCCC2)cc1)Nc1ccccc1Cl	n	n	n	n	n
O=C1NC2=C(C(=O)CCC2)C(c2ccccc2Cl)N1 (stereo unspecified)	n	n	x	n	n
COc1ccc(C)cc1Nc1n[n+](C)c(-c2c3ccccc3cc3ccccc23)s1	n	n	x	x	31.7
CCOC(=O)N1CC=C2C(C#N)=C(N)C(C#N)(C#N)[C@H](c3ccccc3OCC)[C@H]2C1	n	n	n	n	n
COc1ccc(C)cc1S(=O)(=O)Nc1ccc(-n2c(C)nc3ccccc3c2=O)cc1	n	n	x	n	n
CCCCNC(=O)CCC(=O)NNc1nc2ccccc2c2nc(C)nn12	n	n	n	n	n
O=C(O)/C=C/C(=O)NCc1ccccn1	n	36.4	n	n	51.8
COc1ccc(C2N(C(=O)c3ccccc3)CCN2C(=O)c2ccc(C)cc2)cc1 (stereo unspecified)	n	n	n	n	n
N=C1/C(=C\c2ccc(SCc3ccccc3)o2)C(=O)N=C2SC(CC(=O)N3CCOCC3)=NN12	-30	n	n	n	n
COc1ccc(C2NC3=C(CCC3)C3(C#N)C(OC)(OC)N=C(N)C23C#N)cc1 (stereo unspecified)	n	n	n	n	31
COc1cc(NC(C)CCCN)c2ncccc2c1 (stereo unspecified)	n	n	x	n	44
Cc1ccc(Oc2ncnc(N)c2[N+](=O)[O-])cc1C	n	n	n	n	n
CCn1nc(-c2ccccc2)c2nc3ccccc3nc21	u	n	93	n	88
Nc1ccccc1C(=O)NC12CC3CC(CC(C3)C1)C2	n	n	x	n	n
O=C1CC(C(=O)Nc2ccc(O)c(C(=O)O)c2)C(c2ccccc2)O1 (stereo unspecified)	n	n	n	n	n
Cn1c(=O)c2[nH]c(CN(Cc3ccccc3)Cc3ccccc3)nc2n(C)c1=O	n	34	n	n	n
SMILES	MEX-5 binding	GLD-1 TGE inh	EBV gp42 block	E coli Lon inh	Bcl-xL primary
COc1ccc(-c2nnc(-c3cc4c(ccc5ccccc54)oc3=O)o2)cc1	-41.7	n	50.7	n	n
COc1ccccc1/C=N/NC(=O)C(=O)N1CCN(c2ccccc2OC)CC1	n	n	n	n	n
O=c1oc2ccccc2nc1/C=C(O)/C=C/c1ccc(F)cc1	n	n	n	n	n
COC(=O)N/N=C/c1ccc([N+](=O)[O-])s1	n	n	n	n	n
CN(C)c1ccc(/C=C/c2cccc[n+]2[O-])cc1	n	n	n	n	31
COCCCNC(=S)N1CCN(C(c2ccccc2)c2ccccc2)CC1	n	x	x	n	x
O=c1[nH]c2ccccc2nc1Cc1ccccc1	n	n	n	n	n
CC(C)(C)c1nn(-c2ccccc2)c2[nH]c(=O)c(CNCc3ccco3)cc12	-27	n	n	n	n
O=C(CCS(=O)(=O)c1ccccc1)NNC(=O)CSc1ccccc1F	x	n	x	n	x
CCN(CC)CCCOc1ccc(Cl)c(Cl)c1	n	n	n	n	36.0
CN(C(=O)c1cccc(S(=O)(=O)N2CCOCC2)c1)c1c(N)n(Cc2ccccc2)c(=O)[nH]c1=O	x	n	x	n	n
CCOc1ccc(S(=O)(=O)Nc2cccc(C(=O)N3CCN(c4ccccn4)CC3)c2)cc1	x	x	x	n	x
CCN(C(=O)Cn1ccc(C(F)(F)F)n1)c1c(N)n(Cc2ccccc2)c(=O)[nH]c1=O	x	n	x	n	n
N=c1oc2ccc3ccccc3c2cc1-c1nc(-c2ccccc2)cs1	n	n	66.5	n	n
COCCCn1c(N)c(-c2nc3ccccc3n2C)c2nc3ccccc3nc21	-34	n	n	n	n
C#CCNC(=O)C[C@@H]1C[C@@]2(C(=O)OCC)CCCC=C2N(Cc2ccc3c(c2)OCO3)C1=O	x	x	x	n	x
Cc1cc(O)c(CN(C)C)c2c1C(=O)/C(=C/c1ccco1)O2	-37.3	n	x	n	61.6
S=C(Nc1cccc(Cl)c1)N1CCN(c2ccccn2)CC1	n	n	x	n	n
COc1ccc(-n2c(O)c(/C=N/NS(=O)(=O)c3ccc(C)cc3)c3ccccc3c2=O)cc1OC	n	n	n	n	48
COc1ccc(N(C(=O)CCl)C(C)(C(=O)Nc2c(C)cccc2C)c2ccccn2)cc1 (stereo unspecified)	-30	n	n	n	n
COc1ccc(N2C(=O)C(Cl)=C(Nc3ccccc3O)C2=O)cc1	-34	n	n	n	n
NS(=O)(=O)c1ccc(Nc2nc(-c3ccc(F)cc3)cs2)cc1	n	n	n	n	n
COCc1c(C(=O)OC)nnn1-c1ccc(C(F)(F)F)cc1[N+](=O)[O-]	n	n	n	n	n
COC(=O)C1=C(O)/C(=C\c2ccc(CNS(=O)(=O)c3ccc(Cl)cc3)o2)N=C1C	n	n	n	n	n
CCCCn1c(SCC(=O)Nc2ccc(NC(C)=O)cc2)nc2ccccc2c1=O	n	74	x	n	n
SMILES	MEX-5 binding	GLD-1 TGE inh	EBV gp42 block	E coli Lon inh	Bcl-xL primary
COc1ccccc1NC(=O)C(=O)N/N=C/c1ccc([N+](=O)[O-])s1	n	x	79	n	x
C=CCN(c1ccc(Br)cc1C(=O)OC)S(C)(=O)=O	x	n	x	n	47
O=C1Nc2cc(Cl)cnc2N2CCCC12 (stereo unspecified)	-37.1	n	72.5	n	35.7
CCCNS(=O)(=O)c1ccc(CCC(=O)NCc2ccc3c(c2)OCO3)cc1	-35.6	n	n	n	n
Cc1ccc2nc3sc(C(=O)N4CCOCC4)c(N)c3cc2c1	-44	n	n	n	n
O=C(NC(CO)c1ccccc1)c1ccco1 (stereo unspecified)	n	n	n	n	n
